Source: PubChem (National Center for Advancing Translational Sciences (NCATS))
DT40 TDP1 CPT: DT40-hTDP1 cell growth loss with CPT | chicken DT40 Tdp1-/-;hTDP1 cells + 20 nM CPT, ATP luminescence, 48 h | actives 12% (n = 420,000) | AID 686979 | Potency, µM (titrated, usually from 46.2 µM), for inactives: at the highest dose activity change, negative = growth inhibition, most hits filed as inhibitors; note: potency is the fitted concentration of half-maximal effect; nearly all actives have a fitted effect of over 55% in size
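Cell growth measured by CellTiter-Glo luminescence after a minimum 48 h, 37 C compound exposure with 20 nM CPT in Tdp1-knockout DT40 cells stably expressing hTDP1, seeded 400/well; qHTS titration format.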
IL1B secr inh: inflammasome signaling inhibition, IL-1 beta readout. actives 4.7% (n = 360,000). THP-1 LPS/ATP IL-1B secretion, AlphaLISA, 16 h; stronger effect = lower value. activity change, % at 57.5 µM; in the data active = activity change below about -50%; inconclusive = mostly about -30% to -49%
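THP-1 cells pretreated 1 hr with compounds (up to 57.5 uM final), then stimulated with LPS (250 ng/mL final) plus ATP (1.25 mM final); secreted IL-1B measured by AlphaLISA after 16 hr, decreased signal indicating inhibition.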
HT1080 IDH1KD tx: kills HT-1080 cells with IDH1 knockdown; HT-1080 IDH1 knockdown viability, ATP luminescence, 48 h; Potency, µM (series often up to 46.1 µM), for the others: top-dose activity, negative = toxicity, most hits filed as cytotoxic; actives 2% (n = 360,000);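 note: potency is the fitted concentration of half-maximal effect; 0% = DMSO wells and -100% = cell-free medium wells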
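Viability of IDH1-knockdown HT-1080 fibrosarcoma cells was assessed by CellTiter-Glo after 48 h at 37 °C with titrated compound; concentration-effect curves were classified by fit quality and response size.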
HT1080NT lethal: kills 2HG-producing HT-1080-NT fibrosarcoma cells; actives 1.6% (n = 360,000); Potency, µM (series often up to 46.1 µM), without a hit: at the top dose activity, negative = less viability, hits mostly cytotoxic; HT-1080-NT fibrosarcoma viability, CellTiter-Glo ATP luminescence, 48 h;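 note: NT is the 2HG producing partner of a matched IDH1 knockdown line; potency is the fitted concentration of half-maximal effect; 0% = DMSO-treated cells and -100% = media-only wells without cells; nearly all actives have a fitted effect of over 55% in size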
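Viability by CellTiter-Glo luminescence after 48 h compound exposure at 37C of HT-1080-NT cells (750/well, RPMI, 5% FBS). % activity scaled between DMSO wells and medium-only wells, then curve-fitted and categorized by curve class.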
uPA surface inh: inhibitors of cell surface uPA generation | Potency, µM (highest dose often 38.3 µM), for the others: top-dose activity change, negative = inhibition, hits mostly inhibitors | cell surface uPA generation assay, qHTS | actives 0.31% (n = 330,000); active = well fitted inhibition curve with a large enough effect; inconclusive = small, poorly fitted or top-dose-only effect; inactive = no such curve, though single readings can be large or run the other way; tested in mouse RAW 264.7 cells; note: potency is the fitted concentration of half-maximal effect; nearly all actives have a fitted effect of over 55% in size
TDP1 cell noCPT: qHTS for Inhibitors of human tyrosyl-DNA phosphodiesterase 1 (TDP1): qHTS in cells in absence of CPT. DT40 Tdp1-/- hTDP1 cells, no CPT, ATP luminescence, 48 h. actives 15% (n = 420,000). Potency, µM (top dose mostly 46.2 µM), inactives show at the top dose activity change, negative = growth inhibition, actives largely listed as inhibitors; note: potency is the fitted concentration of half-maximal effect; nearly all actives have a fitted effect of over 55% in size
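DT40 Tdp1-/-;hTDP1 cells, no CPT (DMSO vehicle only), 400 cells/well; compounds pin-transferred; ≥48 hr, 37 °C; CellTiter-Glo 30 min RT dark, luminescence read.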
Active calls of the source: *; ? = inconclusive; nt = not tested or not shown. Shown are actives, neighbours in structure and some others; about 19% of the full set was active somewhere. Unless noted, calls come from the whole dose curve; as a rule, active = well fitted curve in the direction sought with a large enough effect; inconclusive = small, poorly fitted or top-dose-only effect, or another doubt; inactive = no such curve, though single readings can be large; an effect the other way counts as inactive or inconclusive. Unless noted, % is set by controls: 0 for no effect and ±100 for the full control effect.

SMILES	DT40 TDP1 CPT	IL1B secr inh	HT1080 IDH1KD tx	HT1080NT lethal	uPA surface inh	TDP1 cell noCPT
COc1cc(NC(=O)c2cccs2)c(OC)cc1NC(=O)CCC(=O)Nc1ccc2ncccc2c1	?	-15.3	?	?	3.6%	?
COc1ccc2[nH]c(=O)c3c(c2c1)OC(C)(C)C=C3	14.6µM*	-106.1*	?	?	-11.0%	14.6µM*
CC(C)CCN1CCN(Cc2ccoc2)CC1CCO (centres undefined)	7.4%	-11.5	9.4%	14.3%	0.2%	6.1%
Cc1[nH]n(-c2ccccc2)c(=O)c1C=Nc1ccc(S(=O)(=O)Nc2nccs2)cc1	?	0.9	-8.4%	-0.8%	-2.5%	-9.4%
O=C(Nc1ccc2oc(-c3ccccc3F)nc2c1)c1cncc(Br)c1	-19.6%	-2.6	19.8%	29.7%	2.9%	?
CCN(Cc1ccc(O)cc1)CC1CCCN(CCc2cccc(F)c2)C1 (centres undefined)	16.4µM*	-16.8	?	?	8.8%	?
CC[C@H](C)C(=O)O[C@H]1CCC=C2C=C[C@H](C)[C@H](CC[C@@H]3C[C@H](O)CC(=O)O3)[C@H]21	18.8µM*	nt	nt	nt	nt	13.3µM*
COc1ccc(OC)c(Nc2nc(-c3ccccc3O)nc3ccccc23)c1	-14.8%	50.1	-0.7%	-20.0%	-1.8%	?
O=C(c1ccc(Cl)cc1)C1CCCN(C(=O)/C=C/c2ccccn2)C1 (centres undefined)	23.1µM*	-8.1	-0.1%	6.1%	-3.5%	20.6µM*
CCOC(=O)c1sc(NC(=O)c2cccc(S(=O)(=O)N3CCc4ccccc43)c2)c(C#N)c1C	5.8µM*	35.6	?	?	-0.2%	2.91µM*
C#CCOCCOCCOCCNc1nc(N2CCN(C(=O)[C@H](CCC(=O)O)n3cc([C@@H](N)CCCCN)nn3)CC2)nc(N2CCN(C(=O)[C@H](CCCCN)n3cc([C@@H](N)CC(N)=O)nn3)CC2)n1	8.1%	17.7	19.3%	?	14.8%	2.0%
Cc1ccc(S(=O)(=O)N2[C@@H](c3ccc(Cl)cc3)C(C(=O)OC(C)(C)C)=CC[C@H]2c2ccc(Cl)c(Cl)c2)cc1	?	24.8	13.6%	25.9%	nt	14.6µM*
COc1cc2c(cc1OC)C(c1cc(-c3cc(Cl)ccc3Cl)oc1C)=NCC2	1.26µM*	nt	nt	nt	nt	1µM*
CC(=O)c1c(C)[nH]c(-c2ccccc2)nc1=S	-1.5%	28.8	2.6%	1.7%	-2.1%	?
Cc1ccc(NC(=O)c2cc(-c3ccccc3)nn2-c2ccccc2)cc1	?	?	0.4%	1.9%	-2.2%	20.6µM*
O=C1CCCN1CCCNc1ncnc2c1[nH]c1ccc(Cl)cc12	?	?	?	-10.6%	1.1%	?
CCCCOC(=O)c1c(C)oc2c1cc(NS(=O)(=O)c1cc(OC)ccc1OC)c1ccccc12	?	nt	nt	nt	nt	20.6µM*
O=C(NCc1ccccc1OC(F)(F)F)C1CCC(=O)N(C2CC2)C1 (centres undefined)	7.6%	12.8	5.0%	0.2%	24.1%	0.3%
COC(=O)[C@@]1(Cc2ccc(OC)cc2)[C@H]2c3cc(C(=O)N4CCCC4)n(CCO)c3C[C@H]2CN1C(=O)c1ccccc1	0.2%	-16.8	9.6%	-0.1%	-0.8%	-5.3%
COc1ccc([C@@H]2CC=C(C(=O)O)[C@H](c3ccc(C)cc3)N2S(=O)(=O)c2ccc(C)cc2)cc1OC	6.8%	0.0	-1.7%	-1.7%	-7.5%	-1.0%
COC(=O)[C@@]12CCCCN1[C@H](c1ccc(-c3ccc(C(C)=O)cc3)cc1)[C@@H]1C(=O)N(C)C(=O)[C@@H]12	14.6µM*	-13.1	8.7%	1.3%	14.2%	23.1µM*
COc1cc(C(=O)O/N=C2\CCCc3c2ccc(OC)c3[N+](=O)[O-])cc(OC)c1OC	10.3µM*	-3.7	-0.9%	-3.8%	2.4%	3.26µM*
COc1ccc(OC)c(NC(=O)CSc2ccnc(=O)[nH]2)c1	-5.0%	nt	nt	nt	nt	-6.1%
CC(=O)Nc1ccc(NC(=O)c2c(-c3ccccc3)noc2C)cn1	-13.7%	-15.6	18.4%	17.6%	-7.7%	4.7%
COc1ccc(C(=O)c2cccc(C(=O)c3ccc(OC)c(C)c3)c2)cc1C	-17.7%	12.7	0.3%	12.4%	1.0%	-21.6%
SMILES	DT40 TDP1 CPT	IL1B secr inh	HT1080 IDH1KD tx	HT1080NT lethal	uPA surface inh	TDP1 cell noCPT
CCN1CCC(O)(C(C(=O)O)c2ccccc2)CC1 (centres undefined)	4.6%	2.7	0.4%	-1.3%	-1.0%	4.1%
CCCCN1C(=N)N([C@@H](CCC)CN2CCC[C@H]2CN2C(N)=NC[C@@H]2Cc2ccccc2)C[C@H]1[C@H](C)CC	13µM*	-4.7	-8.2%	4.7%	-1.4%	11.6µM*
CCCCN(C)c1c(C)nc2ccc(C(=O)NCc3cccs3)cn12	?	-23.9	-5.6%	-5.1%	nt	?
O=C(NCc1ccccc1)c1cc(C2CCCN(C(=O)C3CCCCC3)C2)on1 (centres undefined)	23.1µM*	-0.6	27.4%	24.0%	nt	?
CC(C)Cn1c(SCC(=O)NC(=O)NC2CCCC2)nc2ccccc21	25.9µM*	-20.9	?	?	11.1%	16.4µM*
CN(C)CCCNC(=O)c1cc(C(=O)c2cccc(Cl)c2Cl)c[nH]1	7.9%	-58.1*	-26.4%	-22.5%	0.4%	?
CC(C)(C)c1csc(NC(=O)Cc2cccs2)n1	-8.7%	-0.6	-11.8%	-11.5%	5.8%	4.4%
O=C(c1ccc(-c2ccccc2)cc1)C1CCCN(Cc2ccncc2)C1 (centres undefined)	16.4µM*	-86.1*	-20.8%	?	-4.9%	?
CSc1nc(N)nc(SCC(=O)C(C)(C)C)c1C#N	?	-14.2	-2.1%	3.2%	-1.7%	23.1µM*
COc1ccc(NC(=O)CSc2nc(-c3ccc(OC)cc3)[nH]c2-c2ccc(F)cc2)cc1	-7.1%	nt	nt	nt	nt	-1.5%
COc1ccc(CNC(=O)C/C(C)=N/NC(=O)Cc2ccc(OC)c(OC)c2)cc1	1.5%	13.5	16.6%	25.4%	1.1%	6.0%
CCCN=C(C)c1c(-c2ccccc2)[nH]n(-c2nc3ccccc3s2)c1=O	?	-5.5	5.6%	14.0%	-0.9%	25.9µM*
CCOC(=O)c1cc(-c2ccncc2)nc2c1c(C)nn2-c1ccccn1	?	-12.7	-10.8%	-21.8%	2.0%	16.4µM*
Cc1ccc2[nH]c(=O)c(CN(Cc3cccnc3)Cc3nnnn3CC3CCCO3)cc2c1 (centres undefined)	-6.3%	-16.7	-2.6%	3.9%	0.5%	24.7%
COc1ccccc1OC(C)C(=O)Nc1c(C(=O)c2ccc(Cl)cc2)oc2ccccc12 (centres undefined)	-4.0%	nt	nt	nt	nt	0.1%
